Rows were chosen to be rich in hits. Some 11% of all compounds tested hit in one or more screens of this group.
Sm TGR block: inhibitors of Schistosoma mansoni thioredoxin glutathione reductase. Q962Y6. actives 3% (n = 360,000). Potency, µM (highest dose often 114 µM), usual class: inhibitors. purified TGR, DTNB reduction, TNB absorbance 405 nm; further: nearly all actives have a fitted effect of over 60% in size
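First, TGR (20 nM dispensed) and NADPH were mixed with compound. Second, a 15 min room-temperature incubation followed. Third, further NADPH and then DTNB were added to start the reaction. Finally, TNB absorbance was monitored kinetically.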
AMA1-RON2 inh: disrupts binding of P. falciparum AMA1 to RON2. AlphaScreen AMA1-biotinylated RON2 peptide binding. Potency, µM (series often up to 58.2 µM), most hits filed as inhibitors. actives 0.2% (n = 360,000). AID 720542; further: nearly all actives have a fitted effect of over 45% in size
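AMA1 (3D7) with his tag at 25 nM final met compounds first, then biotinylated RON2 peptide at 25 nM; detection used donor plus acceptor beads, 10 µg/mL apiece, read by AlphaScreen after 30 min at room temperature.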
Pf growth 48h: inhibits P. falciparum growth in the first generation, 48 h; P. falciparum luciferase growth in erythrocytes, 48 h; Potency, µM (titrated, usually from 28.7 µM), most hits filed as inhibitors; actives 5.9% (n = 310,000)
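Luminescence readout; reporter = integrated firefly luciferase in P. falciparum. RBC culture at 2% hematocrit, 0.1% parasitemia final, 37 C/5% CO2; decreased signal taken as growth inhibition.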
NS1 function inh: influenza NS1 inhibition; Potency, µM (doses to about 46.1 µM); actives 0.4% (n = 270,000); AID 2326; calls by dose curve; further: actives are rising curves; nearly all actives have a fitted effect of over 50% in size
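Growth recovery, yeast-based: influenza A NS1 expressed in S. cerevisiae causes slow growth, and suppressors are detected by OD600. The parent strain without NS1 is used as positive control.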
Pf growth 96h: P. falciparum growth inhibition at 96 hour, primary screen for plastid delayed-death inhibitors; P. falciparum luciferase reporter growth, 96 h; Potency, µM (doses to about 28.7 µM), actives largely listed as inhibitors; actives 6.9% (n = 320,000)
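P. falciparum expressing integrated firefly luciferase grown in erythrocytes (2% hematocrit, 0.05% parasitemia final) with compounds for 96 hours at 37 C, 5% CO2. Growth inhibition read as loss of luminescence after adding luciferase detection reagent.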
Numbers stand for hits; i = inactive; ? = inconclusive; nt = no result given; [ ] = remark or other dose. Unless noted, the call rests on the fitted dose curve; in most records, active means well fitted curve in the direction sought with a large enough effect; inconclusive means small, poorly fitted or top-dose-only effect, or another doubt; inactive means no such curve, though single readings can be large; an effect the other way counts as inactive or inconclusive.

SMILES	Sm TGR block	AMA1-RON2 inh	Pf growth 48h	NS1 function inh	Pf growth 96h
Cc1cc(C(=O)CSCCCn2c(=O)[nH]c3ccccc32)c(C)n1C	i	i	13µM	i	i
CC(=O)C1=C(c2ccccc2)NC(=S)NC1c1ccc(O)c(O)c1 (stereo unspecified)	i	?	i[5.75 µM]	nt	13µM
COC(=O)CNC(c1ccccc1)c1cc(Br)ccc1NC(C)=O (stereo unspecified)	nt	i	i	i	i
O=C(c1ccc(S(=O)(=O)N2CCCCC2)cc1)N1CCc2ccccc2C1	i	i	?	i	3.3µM
CCNC(=S)N/N=C(\C)c1cc2ccccc2o1	i	i	?	i	?
CCCOC(=O)c1ccc(Nc2cc(C)nc3ncnn23)cc1	i	i	8.28µM	i	i
Cc1ccc(Cl)cc1N1CCN(C(=S)NCCc2ccccc2)CC1	i	i	i	i	i[1.15 µM]
Cc1ccc(C(=O)O)cc1NC(=O)C1CCN(S(=O)(=O)c2ccc3c(c2)OCCO3)CC1	nt	i	nt	nt	nt
NC(=O)C1CCN(c2nc(-c3cccc(Br)c3)cs2)CC1	nt	nt	?	nt	i
O=C(Cc1ccc([N+](=O)[O-])cc1)Nc1ccc2c(c1)OCO2	i	i	i	nt	i
COc1cccc(-c2cc(C(=O)Nc3cccnc3)c3ccccc3n2)c1	i	i	3.7µM	i	?
COc1ccc(/C=N/N=C2/SCC(=O)N2Cc2ccccc2)cc1	i	i	i	i	i
O=C(Nc1ccccc1C(=O)O)c1cccc(S(=O)(=O)N2CCCC2)c1	i	nt	nt	nt	nt
CC(C)N(C(=O)[C@H]1C[C@H](CC(=O)NCc2cccc(C(F)(F)F)c2)C(=O)N2CCc3c([nH]c4ccc(Cl)cc34)[C@]12C)C(C)C	nt	i	nt	nt	nt
CC(C)CCNC(=O)c1cc(-c2ccco2)nc2ccccc12	40µM	i	i	i	nt
Cn1cnc2nc[nH]c2c1=S	nt	i	nt	nt	nt
CCCN1CCN(c2nc(-c3cccs3)nc3ccccc23)CC1	i	i	?	i	?
Cn1cccc1Cc1nnc(SCC(N)=O)n1CCc1ccccc1	i	i	i	i	?
O=C(Nc1cccc(S(=O)(=O)C(F)F)c1)c1ccc(Cl)c(S(=O)(=O)N2CCOCC2)c1	i	i	9.3µM	i	nt
O=C(Nc1cccnc1)c1cc(-c2cccnc2)nc2ccc(Br)cc12	i	i	1.2µM	i	1.2µM
N#Cc1ccc(NC(=O)Nc2cccc(C#N)c2)cc1	i	i	12µM	i	6.6µM
Cc1cc(NC2=CC(=O)C(=O)c3ccccc32)no1	nt	i	nt	nt	nt
CCOc1ccc2oc(C(=O)OCC(=O)N3CC(C)OC(C)C3)c(C)c2c1 (stereo unspecified)	i	i	i	nt	?
O=C(CSc1nnc(C2CCCCC2)n1-c1ccccc1)NCc1ccco1	44.7µM	i	i	i	i
COc1ccc(N2CCN(CCCNC(=O)C(=O)c3c(C)[nH]c4ccccc34)CC2)cc1	i	?	5.2µM	i	?
SMILES	Sm TGR block	AMA1-RON2 inh	Pf growth 48h	NS1 function inh	Pf growth 96h
CC(C)Nc1nc(Cl)nc(NNC(=O)C(C)Oc2ccccc2)n1 (stereo unspecified)	i	i	i	i	1.7µM
O=C(Nc1ccc(Cc2ccc(NC(=O)N3CCOCC3)cc2)cc1)N1CCOCC1	i	i	?	i	4.1µM
OC(CNCc1ccccc1F)COc1cccc2ccccc12 (stereo unspecified)	i	i	?	i	?
CCC(c1nc2ccccc2[nH]1)N(Cc1cccnc1)C(=O)c1cc(-c2ccccc2)on1 (stereo unspecified)	nt	i	nt	nt	nt
O=C(CNS(=O)(=O)c1ccc(Br)cc1)N1CCN(c2ccc(F)cc2)CC1	i	i	?	i	13µM
CC1CCN(CCOc2ccccc2-c2ccccc2)CC1	i	i	i	i	?
CCOc1cccc2sc(NC(=O)c3ccc(Br)s3)nc12	i	i	nt	i	7.38µM
O=C(NCc1ccc(F)cc1)C1CCCN1C(=O)Nc1cccc(F)c1 (stereo unspecified)	i	i	i	i	?
CCn1c(C(=O)NCc2ccc(F)cc2)cc2oc3ccccc3c21	i	nt	nt	nt	nt
COc1ccccc1NC(=O)c1nc(S(=O)(=O)Cc2ccccc2)ncc1Cl	10µM	i	i	i	i
CCOC(=O)C1=C(CC)OC(N)=C(C#N)C1c1cccs1 (stereo unspecified)	i	i	i	i	nt
CCN(CC)CCCNC(=O)c1ccc(OCC(=O)Nc2ccccc2C(F)(F)F)c(OC)c1	i	i	?	i	19µM
COc1ccc(CCN(C)C2CCCN(S(=O)(=O)c3ccccc3F)C2)cc1OC (stereo unspecified)	i	i	?	i	13.1µM
O=C(CSc1nnc(Cc2cccs2)n1Cc1ccco1)Nc1ccc(Br)cc1	20µM	i	?	i	nt
COc1cc(C(CC(=O)Nc2ccc(F)cc2F)N2Cc3ccccc3C2=O)cc(OC)c1OC (stereo unspecified)	i	nt	nt	nt	nt
COc1ccc(NC(=O)c2cccc(S(=O)(=O)N3CCN(c4ccccc4)CC3)c2)c(OC)c1	i	i	10µM	nt	?
COc1cccc(C(c2c(NC(=O)c3ccccc3)sc(C)c2C)N2CCN(C)CC2)c1 (stereo unspecified)	i	i[2.32 µM]	11.7µM	i	?
Cc1sc2ncnc(NCC(O)c3ccc([N+](=O)[O-])cc3)c2c1C (stereo unspecified)	i	i	9.3µM	i	?
Cc1cccc(CC(=O)NC2CC(=O)N(c3cccc(F)c3)C2)c1 (stereo unspecified)	i	nt	nt	nt	nt
CCC(OC(=O)c1ccco1)C(=O)NCc1ccco1 (stereo unspecified)	i	i	i	i	i
COc1ccc(C(=O)C=Cc2ccc(OCc3ccccc3)c(OC)c2)cc1OC	nt	i	nt	nt	nt
N#Cc1c(N2CCCCC2)nc(N)c2c(N)nc3c(c12)CC(c1ccccc1)O3 (stereo unspecified)	i	i	5.9µM	?	4.1µM
CN1CCC(OC(=O)COc2ccccc2)CC1	i	i	i	i	12µM
CC1=CC(C)(C)N=C(Nc2ccc(C)cc2)S1	i[11.4 µM]	i	nt	i	10µM
Cc1ccc(-c2c(C(=O)N/N=C/c3ccc(OC(C)C)cc3)nnn2-c2nonc2N)cc1	i	i	10µM	i	?
CN(CC(=O)Nc1ccccc1Cl)C(=O)c1cccc(S(=O)(=O)N2CCN(Cc3ccccc3)CC2)c1	i	i	?	nt	i
COC(=O)C1=C(C)NC(=O)/C1=C\c1cc(C)n(-c2ccccc2C)c1C	i	i	nt	i	9.28µM
Fc1ccccc1-c1nc2c(s1)CCc1onc(-c3ccc(Br)cc3)c1-2	nt	i	nt	nt	nt

Assay outcomes (PubChem BioAssay)
